# Screening results (PubChem)
# Compounds with a hit are over-represented: about 1.4% of the library has one in this group of screens.
# ERK EGF inh = inhibitors of EGF-stimulated ERK signaling pathway | HEK293-V1b, EGF-stimulated phospho-ERK AlphaScreen | hit rate 0.41% among 130,000 | Potency, µM (titrated, usually from 11.5 µM), without a hit: at the highest dose activity change, negative = inhibition, most hits filed as inhibitors | AID 1454;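 further: plate controls were stimulated vehicle wells for no effect and unstimulated vehicle basal for full effect; nearly all actives have a fitted effect of over 55% in size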
#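 HEK293 cells stably expressing V1b receptor, serum-reduced (1% FBS) overnight, pretreated 30 min with compound, then stimulated 5 min with 25 nM EGF; phospho-ERK detected by AlphaScreen SureFire. AC50 from Hill fits, normalized to DMSO and EGF.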
# HttQ103 aggreg = inhibitors of mutant huntingtin aggregate formation in PC12 cells | hit rate 1.1% among 220,000 | Potency, µM (doses to about 46.1 µM), for the others: at the highest dose activity change, negative = inhibition, hits mostly inhibitors | PC12 HttQ103-GFP aggregates, Acumen cytometry, 40 h; further: on the % scale 0 is the no-effect control and ±100 the full control effect; nearly all actives have a fitted effect of over 60% in size
#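 Multiplexed with ATP-based cell death, this channel scores GFP aggregates in PC12 cells expressing inducible HTTex1-Q103-GFP. Induction used 100 nM tebufenozide; compounds were tested in concentration series.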
# HTT cytoprotect = Huntington cell model cytoprotection by ATP luminescence; AID 1471; Potency, µM (doses to about 56.4 µM), for the others: cytoprotection (ATP increase), actives largely listed as activators; PC12 HTT-Q103 induced, cytoprotection, ATP luminescence, 40 h; hit rate 0.14% among 230,000; further: % of control where 0% means no effect; nearly all actives have a fitted effect of over 45% in size
#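 Rat PC12, Q103 Htt exon1-GFP fusion, ecdysone promoter; tebufenozide inducer 100 nM final; compound titration; qHTS, 1500 cells/well; ATPlite luminescent read.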
# An asterisk follows results filed as active; ? = inconclusive; nt = no result given; ! = repeats disagree; [ ] = dose if it differs, or a comment. The call rests on the fitted dose curve; in most records, active means well fitted curve in the direction sought with a large enough effect; inconclusive means small, poorly fitted or top-dose-only effect, or another doubt; inactive means no such curve, though single readings can be large; an effect the other way counts as inactive or inconclusive. Potency means the concentration at half of the fitted maximal effect.
SMILES,ERK EGF inh,HttQ103 aggreg,HTT cytoprotect
COC(=O)c1cc(CSc2nnc(NC3CCCCC3)s2)oc1C,nt,28.2µM*,7.1%
Cn1c(=O)cnc2cnc(OCc3ccccc3)nc21,nt,nt,-74.6%
O=C(N/N=C/c1cn(-c2ccccc2)nc1-c1cc2ccccc2o1)c1cccnc1,7.08µM*,0.4%,0.5%[10 µM]
CCN(CCNC(=O)C1CCN(Cc2nc(-c3ccc(Cl)cc3)oc2C)CC1)c1ccccc1,nt,?,-74.1%[0.074 µM]
Clc1ccc(OCCSCc2nc3ccccc3[nH]2)cc1,nt,7.08µM*,14.3%[10 µM]
CC1=NN(c2ccc(Cl)cc2)C(=O)C1C(c1cccc(O)c1)c1c(C)[nH]n(-c2ccc(Cl)cc2)c1=O (configuration not stated),10.6%,12.6µM*,33.2%[10 µM]
c1ccc2c(c1)CCN(c1ncnc3nc[nH]c13)C2,8.0%,-18.2%,27.4%[10 µM]
Cc1cc(/C=C/C(=O)O)c(C)n1-c1ccc(Cl)cc1,2.1%,23.9%,-42.3%
CC1=C(C(=O)OCc2ccccc2)C(C2CC2)NC(=O)N1CCCCCC(=O)O (configuration not stated),-7.5%,nt,-1.4%
Cn1cccc1C(=O)N1CCC2(CCCN(c3ncccn3)C2)CC1,1.8%,nt,15.7%
C/C(CCN1CCCCc2nc(C)c(C)cc21)=N\OC[C@@H](C)[C@H](OCc1ccccc1)C(C)C,nt,nt,-11.5%[10 µM]
Nc1ncn([C@@H]2O[C@@H](CO)[C@@H](O)[C@H]2O)c(=O)n1,nt,nt,-20.5%[1.9 µM]
Cc1ccc(C2CC(=O)Oc3ccc(O)cc32)cc1 (configuration not stated),nt,nt,-75.6%[96.6 µM]
Cc1ccc(Cl)cc1NC(=S)NCCCSC1CCCCC1,-1.1%,22.4µM*,-195.3%
O=C(c1ccc(F)cc1)C(CN1CCOCC1)c1ccccc1 (configuration not stated),nt,26.4%[9.22 µM],31.6µM*
COc1ccc(N2CCN(C(=O)c3ccc(NS(=O)(=O)c4cccc(F)c4)cc3)CC2)cc1,nt,?,-2.6%[0.074 µM]
CCCc1nc2c(=O)n(C)c(=O)nc-2n(C)n1,-0.1%,6.31µM*,-172.2%
C[C@@](N)(C(=O)O)c1cccc(CC(=O)O)c1,-5.8%,nt,?
CC(CSC(=O)c1ccccc1)C(=O)N1C[C@@H](Sc2ccccc2)C[C@H]1C(=O)O (some centres not stated),nt,4.0%,10.5%
CCOc1ccc(N2C(=O)Nc3ccccc3C2(O)C(=O)NCc2ccc(F)cc2)cc1 (configuration not stated),2.6%,8.6%,6.8%
Cc1ccc(NC(=S)NCCSc2ccc(Cl)cc2)c(C)c1,6.8%,5.9%,1.78µM*
O=C1c2ccccc2-c2c1cccc2C(=O)N1CCCCC1,4.2%,-10.6%,16.9%[10 µM]
C[C@@H]([C@H](O)c1ccc(O)cc1)N1CCC(Cc2ccccc2)CC1,2.5%,nt,-4.0%
O=C1C=CC(=O)c2c1ccc1c2ccc2ccccc21,-11.0%[25.7 µM],nt,-0.5%[40.3 µM]
Cc1cc(-n2c(C)cc(C(=O)COc3ccc4ccc(=O)oc4c3)c2C)no1,nt,1.7%,-20.1%
SMILES,ERK EGF inh,HttQ103 aggreg,HTT cytoprotect
CN(CCCNC(=O)c1cc2c(Cl)nc3ccccc3c2s1)Cc1ccccc1,25.1µM*,?,-67.5%
COCC#Cc1ccc(C2C(C)CCC3C(=O)N4C(CCC(C)C4c4ccc(C#CCOC)cc4)C(=O)N32)cc1 (configuration not stated),nt,nt,1.2%[10 µM]
O=S(=O)(c1ccccc1)N1CCC2(CCN(c3ccccc3)CC2)CC1,-2.1%,nt,-59.7%
COc1ccc(C(=O)C(CN2CCCC2)c2ccccc2)cc1 (configuration not stated),nt,15.7%[9.22 µM],nt
COC(=O)CNC(=O)C1(C)C=CC2(CCCCC2)N1C(C)=O (configuration not stated),0.9%,nt,-1.9%
Cc1ccc(OCCCCn2cnc3ccccc32)cc1,1.7%,?,-55.5%
O=C(NCCc1c[nH]c2ccccc12)[C@H]1C[C@@H]1[C@H](NP(=O)(c1ccccc1)c1ccccc1)c1ccccc1,7.7%,nt,-155.7%
Nc1ncnc(Sc2ncccn2)c1[N+](=O)[O-],-4.6%,5.01µM*,21.4%[10 µM]
Cc1nc(NC2CCCCC2)c2nc(-c3ccccc3)n(CCCN3CCCCC3C)c2n1 (configuration not stated),1.3%,nt,-57.0%
COc1ccc(CNc2cc(-c3ccccc3CN(C)C)ncn2)c(OC)c1,10.3%,nt,22.0%
COC(=O)c1ccc(C(NC(=O)OCc2ccccc2)/C(=C/[C@@H](C)C(=O)NCc2cc(C)n(C)n2)c2cccnc2)cc1 (some centres not stated),1.3%,nt,2.9%
O=C(Nc1ccc(OCC(F)(F)C(F)F)c(C(F)(F)F)c1)c1ccccc1O,nt,5.01µM*,-2.6%[10 µM]
CC1CCCCN1c1ncnc2ccccc12 (configuration not stated),nt,10µM*,-15.8%
Cc1nc2sc(C(N)=O)c(N)c2c2c1CCCC2,-10.4%[57.5 µM],1.78µM*,-13.4%[10 µM]
O=S(=O)(c1ccccc1)N1CCC[C@@]2(CCN(Cc3nccs3)C2)C1,-7.6%,nt,9.2%
Cn1c(=O)oc2cc(S(=O)(=O)NCc3ccc(C(=O)O)cc3)ccc21,-18.3%[57.5 µM],-7.2%[9.22 µM],-5.7%[10 µM]
Cc1ccc(C(=O)Cn2c(C(=O)/C=C/c3ccccc3)nc3ccccc32)cc1,nt,11.2µM*,-57.3%
COc1ccc2[nH]c3c(=O)n4c(nc3c2c1)SCCC4,-0.8%,-26.9%,?
COc1ccc2[nH]cc(CCNc3cc(-c4ccoc4)ncn3)c2c1,28.0%,nt,2.6%
O=CN/C=C/c1cc(F)cc(F)c1F,-14.6%,nt,16.0%
O=C(CCCC1=NS(=O)(=O)c2ccccc2N1)N1CCN(c2ccc(Cl)cc2)CC1,-7.1%,-5.8%,17.4%
COc1ccc(S(=O)(=O)N2CCN(c3cc(-c4ccccc4)nc4ncnn34)CC2)cc1,nt,12.6µM*,4.0%[10 µM]
COc1cc(/C=N/NC(=O)c2cc3ccccc3cc2O)ccc1OCCN1CCCCC1,6.6%,20µM*,nt
Cc1cc(-n2c(C)cc(C(=O)CSc3ncnc4ccccc34)c2C)no1,nt,1.78µM*,-43.1%
Fc1ccc(Cn2cnc3ccccc32)cc1,nt,-4.9%,3.8%
SMILES,ERK EGF inh,HttQ103 aggreg,HTT cytoprotect
CC1CCN(C(=S)c2cn(Cc3ccccc3F)c3ccccc23)CC1,nt,15.8µM*,-35.5%
O=C(N/N=C/c1cn(-c2ccccc2)nc1-c1cccs1)c1ccccc1F,9.2%,?,22.2%[10 µM]
Cn1cc([N+](=O)[O-])c(C(=O)NCc2ccccc2)n1,20.9%[57.5 µM],-1.9%[9.22 µM],-3.3%[10 µM]
NC(=O)c1sc2nc(N3CCOCC3)c3c(c2c1N)CCCC3,nt,-17.9%[9.22 µM],4.7%
COc1ccc(C2/C=C\[C@H](O[Si](C)(C)C(C)(C)C)[C@H](C(C)C)CC(=O)N2Cc2ccccc2)cc1 (some centres not stated),nt,nt,-18.3%
CCOC(=O)c1sc(NC(=O)CSc2n[nH]c(-c3ccncc3)n2)c(C#N)c1C,nt,7.08µM*,-90.8%[10 µM]
CCOC(=O)c1c(C)n(C)c2ccc(OC)c(NC(=O)CCN3CCC(Cc4ccccc4)CC3)c12,-6.0%[57.5 µM],8.3%[9.22 µM],-23.3%[10 µM]
COc1ccccc1-c1nccc(Nc2ccc(F)cc2)n1,nt,nt,-64.0%
Cc1oc(CC(C)C)cc1C(=O)NCCCC(=O)O,-5.4%,?,5.62µM*
Cc1[nH]c(N=Nc2ccccc2)nc1N=Nc1ccccc1,22.4µM*,4.0%[9.22 µM],-1.4%[10 µM]
Cc1ccc(C(O)(C(=O)NN(C(=O)c2ccccc2)c2ccccc2)c2ccc(C)cc2)cc1,-6.1%,20.4%,23.4%[1.9 µM]
C/C(=C\CNc1ncnc2c1ncn2[C@@H]1O[C@H](CO)[C@@H](O)[C@H]1O)CO,nt,nt,-94.0%
O=C(O)C[C@@H]1CCCc2ccccc2[C@H]1O,nt,nt,9.3%[1.9 µM]
CC(C)(C)n1nnnc1C(c1ccc(C(F)(F)F)cc1)N(Cc1ccc(F)cc1)Cc1ccco1 (configuration not stated),-1.1%,15.8µM*,-17.0%[10 µM]
